Experimental data as given in PubChem BioAssay (NCATS).
Inconclusive results are not listed. Activity calls are given as the source filed them. Unless noted, calls follow the shape of the dose curve; as a rule, active = well fitted curve in either direction with a large enough effect (not every such curve was filed as active); inconclusive = small, poorly fitted or top-dose-only effect, or another doubt; inactive = flat fitted curve, though single readings scatter.

How the values were obtained:
[1] = target: Lysosomal acid glucosylceramidase (Homo sapiens) (UniProt P04062); experiment: Glucocerebrosidase-p2 (AID 348; in the data active = potency below about 10 µM; also: potency is read from the fitted curve at half-maximal effect); details: purified GBA, blue fluorogenic substrate, 40 min
Procedure, shortened: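 Normal human glucocerebrosidase (0.2 nM) with blue fluorogenic substrate (80 uM final) in citrate/phosphate pH 5.9 with 10mM sodium taurocholate, 0.01% tween-20; 40 min RT, NaOH/glycine stop; fluorescence Ex 365/Em 440; AC50 from a titration from 0.6 nM upwards.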

[2] = AP1 Signaling Pathway (AID 357); details: ME-180 AP-1-bla reporter, EGF-induced, beta-lactamase ratio, 5 h; at 7.69 µM (top of the series) unless noted;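 also: ME-180 reporter cells stimulated with EGF at its EC50 level; % is scaled to controls: 0 for no effect and ±100 for the full control effect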
Procedure, shortened: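 Cells are seeded overnight, exposed to compound titrations and an EC50 level of EGF for 5 hours at 37 °C, then loaded with CCF4 dye for 2.5 hours. Beta-lactamase activity under the AP-1 element is read as a blue/green ratio.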

[3] = NFAT Signaling Pathway (AID 444); details: Jurkat NFAT-bla M1, carbachol, beta-lactamase ratio, 5 h; at 7.69 µM (top of the series) unless noted;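 also: carbachol stimulus at about its EC50 of 1 µM final; % is scaled to controls: 0 for no effect and ±100 for the full control effect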
Procedure, shortened: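 Read-out: CCF4 FRET ratio (460 nm/530 nm) after 1 h RT dye loading, used for %activity and AC50 from titration series. Cells: Jurkat NFAT-β-lactamase/M1 line, treated with compound plus 1 uM carbachol for 5 h, 37 °C.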

[4] = Stat Signaling Pathway (AID 446); details: ME-180 (cervical carcinoma) SIE beta-lactamase reporter, IL-6 stimulated, 5 h; at 7.69 µM (top of the series) unless noted;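 also: ME-180 cervical cancer cells given 40 pM IL-6 alongside compound; SIE-controlled beta-lactamase reporter measured as 460/530 nm FRET emission ratio; % is scaled to controls: 0 for no effect and ±100 for the full control effect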
Procedure, shortened: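 FRET read-out (405 nm excitation, 460/530 nm emission) of a beta-lactamase reporter under a STAT-inducible element in ME-180 cervical carcinoma cells. Cells with compound receive 40 pM IL-6 for 5 h. Values are normalised to AC90 stimulation and AC90 JAK-inhibitor controls.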

[5] = target: Glucocorticoid receptor (Homo sapiens) (UniProt P04150); experiment: GR-GFP Redistribution (AID 450;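 active = compounds whose dose series gives a full or clear partial fitted curve of increased nuclear translocation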; also: potency is read from the fitted curve at half-maximal effect); details: U2OS GR-GFP nuclear translocation, laser cytometry, 2 h
[6] = target: Glucocorticoid receptor (Homo sapiens) (UniProt P04150); experiment: GR-EFC Redistribution (AID 451; calls by dose curve; also: potency is read from the fitted curve at half-maximal effect); details: CHO-K1 GR-EFC translocation, beta-gal luminescence, 2 h
Procedure, shortened: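 Translocation of GR-ED fusion to nuclear EA restores b-gal, read by luminescence after 1 h room-temperature detection. Engineered CHO-K1 biosensor cells, 1,000/well, exposed 2 h at 37 C to titrations up to 46 uM final.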

[7] = target: Mitogen-activated protein kinase 10 (Mus musculus) (UniProt Q61831); experiment: JNK3 AlphaScreen Assay (AID 530); details: JNK3 lysate, c-Jun phosphorylation; series mostly up to 11.4 µM;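 also: kinase came from lysate of stimulated human HepG2 cells; signal reports phosphorylation of biotinylated GST-cJun 1-79 at Ser73 with 10 µM ATP; % is scaled to controls: 0 for no effect and ±100 for the full control effect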
Procedure, shortened: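 Kinase buffer: 20 mM Tris-HCl pH 7.6, 10 mM MgCl2, 1 mM DTT, 0.1 mM Na3VO4, 0.01% Tween-20; ATP 10 uM. Substrate biotin-GST-cJun(1-79), enzyme from activated HepG2 lysates. Detection by Ser73 phospho-antibody AlphaScreen.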

[8] = target: 3',5'-cyclic-AMP phosphodiesterase 4B (Homo sapiens) (UniProt Q07343); experiment: qHTS Assay for Inhibitors of PDE-IV (AID 607; active = well fitted activation curve with a large enough effect in the main read-out, with a control signal flat, not every such curve was filed as active; also: % of control where 0% means no effect); details: HEK293 ACTOne CNG channel cells, membrane potential fluorescence; series mostly up to 22.9 µM
Procedure, shortened: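 Cell-based read-out of cAMP via a modified cyclic nucleotide-gated channel and membrane potential dye (535/590 nm) in HEK293 cells expressing PDE4 endogenously. Compounds tested up to 22.9 uM final; 100 uM RO 20-1724 reference.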

3',5'-cyclic-AMP phosphodiesterase 4B (Homo sapiens), sequence (Q07343 whole entry, looked up): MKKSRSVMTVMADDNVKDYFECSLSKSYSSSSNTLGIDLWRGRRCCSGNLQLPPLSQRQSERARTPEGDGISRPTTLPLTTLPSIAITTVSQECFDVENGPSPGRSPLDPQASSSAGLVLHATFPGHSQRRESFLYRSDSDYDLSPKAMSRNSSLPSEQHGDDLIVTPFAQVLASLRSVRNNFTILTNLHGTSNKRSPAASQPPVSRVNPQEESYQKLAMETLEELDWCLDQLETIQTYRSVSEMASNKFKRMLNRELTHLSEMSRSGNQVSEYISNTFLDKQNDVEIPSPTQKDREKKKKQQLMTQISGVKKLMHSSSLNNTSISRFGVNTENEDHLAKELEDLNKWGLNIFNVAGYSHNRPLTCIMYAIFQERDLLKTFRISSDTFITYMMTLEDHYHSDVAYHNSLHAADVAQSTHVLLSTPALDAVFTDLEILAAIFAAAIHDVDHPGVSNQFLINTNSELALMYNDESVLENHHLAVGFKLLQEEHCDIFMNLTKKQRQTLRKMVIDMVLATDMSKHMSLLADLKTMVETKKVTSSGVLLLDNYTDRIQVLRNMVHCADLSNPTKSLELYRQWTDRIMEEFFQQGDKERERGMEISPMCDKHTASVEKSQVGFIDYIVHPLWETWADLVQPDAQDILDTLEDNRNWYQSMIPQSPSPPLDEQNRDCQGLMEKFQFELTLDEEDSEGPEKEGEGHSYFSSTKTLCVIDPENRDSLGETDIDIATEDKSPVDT
Lysosomal acid glucosylceramidase (Homo sapiens), sequence (P04062 whole entry, looked up): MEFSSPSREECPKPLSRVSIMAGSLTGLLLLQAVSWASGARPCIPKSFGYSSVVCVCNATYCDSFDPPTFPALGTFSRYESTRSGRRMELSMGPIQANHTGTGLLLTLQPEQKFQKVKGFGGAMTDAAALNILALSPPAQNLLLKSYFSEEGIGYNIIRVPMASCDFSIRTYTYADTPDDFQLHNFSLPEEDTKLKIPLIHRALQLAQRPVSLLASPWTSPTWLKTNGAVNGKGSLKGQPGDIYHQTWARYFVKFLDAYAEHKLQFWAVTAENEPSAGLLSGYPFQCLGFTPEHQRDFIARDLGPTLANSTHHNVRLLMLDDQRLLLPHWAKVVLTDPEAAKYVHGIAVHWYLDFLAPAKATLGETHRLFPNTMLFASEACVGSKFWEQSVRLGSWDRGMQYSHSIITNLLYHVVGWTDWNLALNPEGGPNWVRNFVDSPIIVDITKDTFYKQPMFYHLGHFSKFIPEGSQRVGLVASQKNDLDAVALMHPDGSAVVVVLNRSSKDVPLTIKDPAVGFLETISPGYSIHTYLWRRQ
Glucocorticoid receptor (Homo sapiens), sequence (P04150 whole entry, looked up, the tested form may be a part): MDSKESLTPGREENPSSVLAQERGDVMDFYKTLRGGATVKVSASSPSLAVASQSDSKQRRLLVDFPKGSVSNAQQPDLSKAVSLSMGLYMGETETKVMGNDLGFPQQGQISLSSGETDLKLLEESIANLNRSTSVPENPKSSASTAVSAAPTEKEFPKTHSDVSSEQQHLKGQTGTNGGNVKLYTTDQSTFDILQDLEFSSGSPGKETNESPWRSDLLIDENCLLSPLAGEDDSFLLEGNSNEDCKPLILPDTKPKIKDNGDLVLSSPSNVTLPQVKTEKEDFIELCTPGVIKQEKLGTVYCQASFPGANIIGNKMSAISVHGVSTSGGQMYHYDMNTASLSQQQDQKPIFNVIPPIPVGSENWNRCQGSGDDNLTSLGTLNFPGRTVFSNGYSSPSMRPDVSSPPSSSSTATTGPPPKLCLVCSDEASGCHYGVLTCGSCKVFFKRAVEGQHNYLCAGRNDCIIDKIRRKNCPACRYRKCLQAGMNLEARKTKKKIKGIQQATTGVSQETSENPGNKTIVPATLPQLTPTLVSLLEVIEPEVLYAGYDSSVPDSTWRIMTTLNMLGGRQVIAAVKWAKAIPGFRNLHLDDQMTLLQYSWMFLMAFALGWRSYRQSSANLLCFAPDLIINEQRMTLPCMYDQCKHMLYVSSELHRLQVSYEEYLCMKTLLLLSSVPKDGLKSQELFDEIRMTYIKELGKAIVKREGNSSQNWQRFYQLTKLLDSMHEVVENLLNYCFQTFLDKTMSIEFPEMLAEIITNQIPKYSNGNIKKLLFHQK

NNC(=O)c1ccc(OCc2nc3ccccc3[nH]2)cc1
inactive: Potency [1] > 11.4 µM | activity change, negative = inhibition [2] -12.3% | activity change, negative = inhibition [3] 13.6% | activity, negative = inhibition [4] -6.78% | Potency [5] > 46 µM | Potency [6] > 9.22 µM | Potency [7] | Potency [8]

O=c1c2ccccc2c2ccccc2c(=O)n1-c1cc2c3ccccc3ccc2c2ccccc12
inactive: Potency [1] > 11.4 µM | activity change, negative = inhibition [2] 13.5% | activity change, negative = inhibition [3] 2.31% | activity, negative = inhibition [4] -7.32% | Potency [5] > 46 µM | Potency [6] > 9.22 µM | Potency [7] | Potency [8]

Cc1ccc(S(=O)(=O)OC2CCN(C)CC2)cc1
inactive: Potency [1] > 11.4 µM | activity change, negative = inhibition [2] 0.369% | activity change, negative = inhibition [3] 2.31% | activity, negative = inhibition [4] 3.66% | Potency [5] > 46 µM | Potency [6] > 9.22 µM | Potency [7] | Potency [8]

CN1CCN(CC(=O)Nc2cccc3ccccc23)CC1
inactive: Potency [1] > 11.4 µM | activity change, negative = inhibition [2] -2.71% | activity change, negative = inhibition [3] 5.99% | activity, negative = inhibition [4] 15.2% | Potency [5] > 46 µM | Potency [6] > 9.22 µM | Potency [7] | Potency [8]

CC(C)(SCc1ccccc1)[C@H](N)C(=O)O
inactive: Potency [1] > 11.4 µM | activity change, negative = inhibition [2] 0.115% | activity change, negative = inhibition [3] 12.4% | activity, negative = inhibition [4] 5.95% | Potency [5] > 46 µM | Potency [6] > 9.22 µM | Potency [7] | Potency [8]

O=C(O)CCn1cnc2c(=S)nc[nH]c21
inactive: Potency [1] > 11.4 µM | activity change, negative = inhibition [2] -2.08% | activity change, negative = inhibition [3] 1.47% | activity, negative = inhibition [4] -0.455% | Potency [5] > 46 µM | Potency [6] > 9.22 µM | Potency [7] | Potency [8]

O=C(O)/C(Cc1ccnc2ccccc12)=N\O
inactive: Potency [1] > 11.4 µM | activity change, negative = inhibition [2] -9.39% | activity change, negative = inhibition [3] 0.364% | activity, negative = inhibition [4] 4.23% | Potency [5] > 46 µM | Potency [6] > 9.22 µM | Potency [7] | Potency [8]

O=C(O)CSc1ccccc1C(=O)O
inactive: Potency [1] > 11.4 µM | activity change, negative = inhibition [2] 9.97% | activity change, negative = inhibition [3] -5.26% | activity, negative = inhibition [4] -2.73% | Potency [5] > 46 µM | Potency [6] > 9.22 µM | Potency [7] | Potency [8]

NCC(=O)[C@@H](O)[C@H](O)[C@H](O)CO
inactive: Potency [1] > 11.4 µM | activity change, negative = inhibition [2] -1.89% | activity change, negative = inhibition [3] 8.35% | activity, negative = inhibition [4] 3.6% | Potency [5] > 46 µM | Potency [6] > 9.22 µM | Potency [7] | Potency [8]

CC(=O)[C@@]1(N=Nc2ccc(S(N)(=O)=O)cc2)CCOC1=O
inactive: Potency [1] > 11.4 µM | activity change, negative = inhibition [2] -8.54% | activity change, negative = inhibition [3] 5.28% | activity, negative = inhibition [4] 6.55% | Potency [5] > 46 µM | Potency [6] > 9.22 µM | Potency [7] | Potency [8]

C[N+](C)(N)Cc1nc(-c2ccc(Cl)cc2)no1
inactive: Potency [1] > 11.4 µM | activity change, negative = inhibition [2] 3.76% | activity change, negative = inhibition [3] -6.01% | activity, negative = inhibition [4] 4.26% | Potency [5] > 46 µM | Potency [6] > 9.22 µM | Potency [7] | Potency [8]

O=C(O)C(Cc1ccccc1)Cc1ccccc1
inactive: Potency [1] > 11.4 µM | activity change, negative = inhibition [2] 8.41% | activity change, negative = inhibition [3] 1.48% | activity, negative = inhibition [4] -8.39% | Potency [5] > 46 µM | Potency [6] > 9.22 µM | Potency [7] | Potency [8]

COCCn1c(=O)cnc2cnc(N3CCNCC3)nc21
inactive: Potency [1] > 11.4 µM | activity change, negative = inhibition [2] -9.65% | activity change, negative = inhibition [3] -7.03% | activity, negative = inhibition [4] -2.85% | Potency [5] > 9.22 µM | Potency [6] > 46 µM | Potency [7] | Potency [8]

O=C(O)CCN1C(=S)CSC1=S
inactive: Potency [1] > 11.4 µM | activity change, negative = inhibition [2] -2.79% | activity change, negative = inhibition [3] 8.02% | activity, negative = inhibition [4] 10.1% | Potency [5] > 46 µM | Potency [6] > 9.22 µM | Potency [7] | Potency [8]

NC(N)=NC(N)=Nc1ccc(C(=O)O)cc1
inactive: Potency [1] > 11.4 µM | activity change, negative = inhibition [2] 7% | activity change, negative = inhibition [3] 6.33% | activity, negative = inhibition [4] 16.2% | Potency [5] > 46 µM | Potency [6] > 9.22 µM | Potency [7] | Potency [8]

O=C(O)/C=C\C=C/c1ccc2c(c1)OCO2
inactive: Potency [1] > 11.4 µM | activity change, negative = inhibition [2] 6.54% | activity change, negative = inhibition [3] 5.9% | activity, negative = inhibition [4] 1.24% | Potency [5] > 46 µM | Potency [6] > 9.22 µM | Potency [7] | Potency [8]

CC(C)c1cc(CN(C)C)c(O)c(C(C)(C)C)c1
inactive: Potency [1] > 11.4 µM | activity change, negative = inhibition [2] 1.46% | activity change, negative = inhibition [3] -5.67% | activity, negative = inhibition [4] -8.11% | Potency [5] > 46 µM | Potency [6] > 9.22 µM | Potency [7] | Potency [8]
